# According to paper PMC7862700, “An all-to-all approach to the identification of sequence-specific readers for epigenetic DNA modifications on cytosine”:
# Assays:
# Test in all cases: DAPPL (digital affinity profiling via proximity ligation, sequencing); 10 mM Tris-HCl pH 7.5, 50 mM NaCl, 1 mM DTT, 4% glycerol, room temperature, 30 min; GST-TFs on glutathione beads, 16-mer random dsDNA library, 0.1% formaldehyde crosslink after washing; high values mean tight binding
# Conditions in all cases: protein: recombinant; tags: N-terminal GST; dsDNA, one strand shown
# FLI1 = target: T1, FLI1 (Homo sapiens, UniProt Q01543 1-452)
# T1 sequence: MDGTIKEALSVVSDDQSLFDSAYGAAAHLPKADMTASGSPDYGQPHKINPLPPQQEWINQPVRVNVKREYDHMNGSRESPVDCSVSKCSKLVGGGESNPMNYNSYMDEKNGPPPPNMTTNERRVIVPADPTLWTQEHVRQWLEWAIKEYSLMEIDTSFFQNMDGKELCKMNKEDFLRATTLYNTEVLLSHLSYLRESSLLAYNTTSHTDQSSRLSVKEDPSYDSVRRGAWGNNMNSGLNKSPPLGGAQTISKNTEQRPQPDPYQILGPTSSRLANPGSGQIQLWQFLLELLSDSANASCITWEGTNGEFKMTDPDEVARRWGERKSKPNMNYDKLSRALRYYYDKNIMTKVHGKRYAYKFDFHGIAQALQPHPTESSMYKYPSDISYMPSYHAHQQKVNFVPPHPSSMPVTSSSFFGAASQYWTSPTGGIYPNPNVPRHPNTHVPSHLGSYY
# How it was run: (§1)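 Binding signal is given per hexamer as its read frequency for a factor divided by its frequency in the tag-only sample. GST-fused human transcription factors were expressed in yeast, captured on glutathione beads, barcoded with DNA and pooled with that sample, then incubated with 200 nmole of a 16-mer random double-stranded DNA library in Tris/NaCl/DTT/glycerol buffer for 30 min at room temperature. The pools were then washed, crosslinked, proximity-ligated, amplified by PCR and sequenced on an Illumina NextSeq500.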
# ELK1 = target: T2, ELK1 (Homo sapiens, UniProt P19419 1-428)
# T2 sequence: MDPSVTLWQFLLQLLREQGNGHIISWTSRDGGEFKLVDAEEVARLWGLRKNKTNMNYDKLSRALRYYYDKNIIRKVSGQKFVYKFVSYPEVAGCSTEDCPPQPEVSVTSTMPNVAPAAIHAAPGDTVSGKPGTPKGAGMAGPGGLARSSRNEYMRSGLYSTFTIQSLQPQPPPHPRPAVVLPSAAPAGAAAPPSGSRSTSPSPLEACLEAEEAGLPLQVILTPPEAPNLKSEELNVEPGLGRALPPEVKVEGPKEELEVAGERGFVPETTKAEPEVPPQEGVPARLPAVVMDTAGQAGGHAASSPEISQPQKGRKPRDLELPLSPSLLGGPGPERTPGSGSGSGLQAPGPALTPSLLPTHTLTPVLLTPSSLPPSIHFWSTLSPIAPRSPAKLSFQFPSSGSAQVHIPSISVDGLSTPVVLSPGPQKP
# How it was run: as §1
# GABPA = target: T3, GABPA (Homo sapiens, UniProt Q06546 1-454)
# T3 sequence: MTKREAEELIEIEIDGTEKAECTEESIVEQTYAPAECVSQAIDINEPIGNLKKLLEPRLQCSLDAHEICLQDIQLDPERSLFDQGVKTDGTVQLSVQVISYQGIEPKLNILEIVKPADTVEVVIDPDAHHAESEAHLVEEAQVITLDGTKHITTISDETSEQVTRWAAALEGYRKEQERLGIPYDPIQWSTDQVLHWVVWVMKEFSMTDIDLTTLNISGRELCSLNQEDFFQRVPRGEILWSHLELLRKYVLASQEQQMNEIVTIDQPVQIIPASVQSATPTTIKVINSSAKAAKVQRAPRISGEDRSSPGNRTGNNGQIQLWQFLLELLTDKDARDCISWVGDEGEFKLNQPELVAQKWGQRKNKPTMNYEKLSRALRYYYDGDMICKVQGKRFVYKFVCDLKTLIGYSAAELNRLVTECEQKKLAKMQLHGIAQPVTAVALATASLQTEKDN
# How it was run: as §1
# ERG = target: T4, ERG (Homo sapiens, UniProt P11308 1-479)
# T4 sequence: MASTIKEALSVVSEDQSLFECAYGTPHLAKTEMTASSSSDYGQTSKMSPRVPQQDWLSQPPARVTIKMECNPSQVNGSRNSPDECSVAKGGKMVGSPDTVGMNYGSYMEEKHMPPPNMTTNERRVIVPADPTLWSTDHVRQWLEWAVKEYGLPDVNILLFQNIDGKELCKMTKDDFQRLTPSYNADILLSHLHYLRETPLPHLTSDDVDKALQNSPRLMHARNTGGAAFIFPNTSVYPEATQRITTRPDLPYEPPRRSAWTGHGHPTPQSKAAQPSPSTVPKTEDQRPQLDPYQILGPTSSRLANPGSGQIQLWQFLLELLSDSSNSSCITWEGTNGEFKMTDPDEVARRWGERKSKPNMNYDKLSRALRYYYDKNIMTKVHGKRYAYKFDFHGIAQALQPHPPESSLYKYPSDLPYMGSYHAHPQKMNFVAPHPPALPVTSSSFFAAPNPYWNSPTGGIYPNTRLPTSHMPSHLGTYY
# How it was run: as §1
# ELF1 = ELF1 (Homo sapiens, UniProt P32519 1-619)
# How it was run: as §1
# EHF = target: T5, EHF (Homo sapiens, UniProt Q9NZC4 1-300)
# T5 sequence: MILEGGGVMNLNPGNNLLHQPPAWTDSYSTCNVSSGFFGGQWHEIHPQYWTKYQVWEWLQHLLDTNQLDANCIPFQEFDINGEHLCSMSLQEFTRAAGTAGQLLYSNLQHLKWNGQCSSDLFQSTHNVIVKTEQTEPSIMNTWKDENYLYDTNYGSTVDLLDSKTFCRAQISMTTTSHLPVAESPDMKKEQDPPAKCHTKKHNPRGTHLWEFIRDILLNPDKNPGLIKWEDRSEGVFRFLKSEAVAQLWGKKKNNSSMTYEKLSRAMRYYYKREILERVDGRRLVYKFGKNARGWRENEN
# How it was run: as §1
# SPI1 = SPI1 (Homo sapiens, UniProt P17947 1-270)
# How it was run: as §1
# ELK3 = target: T6, ELK3 (Homo sapiens, UniProt P41970 1-407)
# T6 sequence: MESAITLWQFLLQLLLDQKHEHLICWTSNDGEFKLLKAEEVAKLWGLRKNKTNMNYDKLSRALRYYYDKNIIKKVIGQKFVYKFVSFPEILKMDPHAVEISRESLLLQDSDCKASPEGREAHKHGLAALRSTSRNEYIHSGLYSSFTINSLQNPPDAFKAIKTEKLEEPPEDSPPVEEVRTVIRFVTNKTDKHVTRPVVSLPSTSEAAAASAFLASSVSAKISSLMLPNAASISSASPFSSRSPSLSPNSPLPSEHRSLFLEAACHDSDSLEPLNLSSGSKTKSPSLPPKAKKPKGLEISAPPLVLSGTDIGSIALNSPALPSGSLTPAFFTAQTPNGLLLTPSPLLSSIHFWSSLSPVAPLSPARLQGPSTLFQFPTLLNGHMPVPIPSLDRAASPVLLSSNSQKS
# How it was run: as §1
# FEV = target: T7, FEV (Homo sapiens, UniProt Q99581 1-238)
# T7 sequence: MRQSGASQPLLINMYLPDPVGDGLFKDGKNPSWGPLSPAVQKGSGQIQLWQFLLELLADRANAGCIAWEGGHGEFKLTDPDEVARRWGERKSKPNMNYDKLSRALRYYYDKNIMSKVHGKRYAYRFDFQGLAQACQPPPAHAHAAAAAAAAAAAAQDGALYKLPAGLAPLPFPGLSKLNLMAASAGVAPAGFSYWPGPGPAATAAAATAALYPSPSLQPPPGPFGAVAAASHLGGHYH
# How it was run: as §1
# ETV5 = ETV5 (Homo sapiens, UniProt P41161 1-510)
# How it was run: as §1
# SPIC = target: T8, SPIC (Homo sapiens, UniProt Q8N5J4 1-248)
# T8 sequence: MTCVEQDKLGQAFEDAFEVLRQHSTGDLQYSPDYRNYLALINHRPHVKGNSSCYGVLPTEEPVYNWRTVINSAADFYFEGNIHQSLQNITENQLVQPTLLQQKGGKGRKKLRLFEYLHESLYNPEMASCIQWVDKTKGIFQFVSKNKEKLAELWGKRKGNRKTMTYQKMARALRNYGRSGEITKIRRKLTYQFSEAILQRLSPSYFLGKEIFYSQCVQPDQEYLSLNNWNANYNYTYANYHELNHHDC
# How it was run: as §1
# ELF4 = ELF4 (Homo sapiens, UniProt Q99607 1-663)
# How it was run: as §1
# ETV1 = ETV1 (Homo sapiens, UniProt P50549 1-477)
# How it was run: as §1
# ERF = target: T9, ERF (Homo sapiens, UniProt P50548 1-548)
# T9 sequence: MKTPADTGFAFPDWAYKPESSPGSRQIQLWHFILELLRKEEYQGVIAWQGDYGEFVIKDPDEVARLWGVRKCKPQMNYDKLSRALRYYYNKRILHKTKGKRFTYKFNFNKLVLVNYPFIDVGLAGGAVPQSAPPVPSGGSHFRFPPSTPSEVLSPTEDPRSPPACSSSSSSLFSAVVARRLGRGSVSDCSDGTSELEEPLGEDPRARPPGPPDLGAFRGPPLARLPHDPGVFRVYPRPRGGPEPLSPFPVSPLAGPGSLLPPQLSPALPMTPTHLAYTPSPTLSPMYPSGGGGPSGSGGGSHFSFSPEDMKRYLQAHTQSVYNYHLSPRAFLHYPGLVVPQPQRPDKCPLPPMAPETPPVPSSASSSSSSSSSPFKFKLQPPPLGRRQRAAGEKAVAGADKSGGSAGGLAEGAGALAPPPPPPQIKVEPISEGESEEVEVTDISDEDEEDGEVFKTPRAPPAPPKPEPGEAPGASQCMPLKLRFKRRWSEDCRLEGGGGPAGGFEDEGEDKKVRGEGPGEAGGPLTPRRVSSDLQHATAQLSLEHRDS
# How it was run: as §1
# ETV3L = target: T10, ETV3L (Homo sapiens, UniProt Q6ZN32 1-361)
# T10 sequence: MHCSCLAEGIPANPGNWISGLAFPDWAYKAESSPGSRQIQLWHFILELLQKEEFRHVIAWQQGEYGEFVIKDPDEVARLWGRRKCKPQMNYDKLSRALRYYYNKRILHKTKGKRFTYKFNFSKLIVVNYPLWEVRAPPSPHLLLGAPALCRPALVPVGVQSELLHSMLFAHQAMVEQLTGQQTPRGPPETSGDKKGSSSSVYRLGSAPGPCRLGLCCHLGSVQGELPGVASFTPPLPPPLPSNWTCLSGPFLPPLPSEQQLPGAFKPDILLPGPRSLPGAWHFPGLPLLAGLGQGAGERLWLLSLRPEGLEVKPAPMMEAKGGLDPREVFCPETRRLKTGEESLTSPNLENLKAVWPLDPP
# How it was run: as §1
# ETS2 = target: T11, ETS2 (Homo sapiens, UniProt P15036 1-469)
# T11 sequence: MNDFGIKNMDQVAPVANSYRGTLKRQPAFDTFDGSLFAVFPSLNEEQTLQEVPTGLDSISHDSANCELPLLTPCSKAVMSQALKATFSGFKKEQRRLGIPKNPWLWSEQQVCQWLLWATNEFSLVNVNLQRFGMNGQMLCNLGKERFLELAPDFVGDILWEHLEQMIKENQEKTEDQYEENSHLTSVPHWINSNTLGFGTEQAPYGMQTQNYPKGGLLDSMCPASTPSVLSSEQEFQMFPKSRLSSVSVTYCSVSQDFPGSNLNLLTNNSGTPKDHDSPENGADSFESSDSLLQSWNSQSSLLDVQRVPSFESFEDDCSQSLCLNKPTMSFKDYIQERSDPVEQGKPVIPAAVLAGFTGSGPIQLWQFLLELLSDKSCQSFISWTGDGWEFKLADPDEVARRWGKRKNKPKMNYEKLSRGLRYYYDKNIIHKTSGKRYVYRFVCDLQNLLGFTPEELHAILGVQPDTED
# How it was run: as §1
# ELF5 = target: T12, ELF5 (Homo sapiens, UniProt Q9UKW6-2 1-255)
# T12 sequence: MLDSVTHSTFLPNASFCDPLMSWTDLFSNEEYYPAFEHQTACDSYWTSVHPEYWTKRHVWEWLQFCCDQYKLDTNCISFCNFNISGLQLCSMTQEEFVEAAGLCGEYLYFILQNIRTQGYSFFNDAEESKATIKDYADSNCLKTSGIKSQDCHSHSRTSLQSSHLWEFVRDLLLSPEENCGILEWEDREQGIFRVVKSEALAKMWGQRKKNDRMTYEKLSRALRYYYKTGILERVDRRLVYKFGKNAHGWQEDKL
# How it was run: as §1
# ETV3 = target: T13, ETV3 (Homo sapiens, UniProt P41162-2 1-143)
# T13 sequence: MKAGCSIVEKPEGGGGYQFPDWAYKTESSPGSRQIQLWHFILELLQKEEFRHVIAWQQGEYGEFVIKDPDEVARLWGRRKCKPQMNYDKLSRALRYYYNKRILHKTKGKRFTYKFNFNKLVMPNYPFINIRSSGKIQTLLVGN
# How it was run: as §1
# ETV6 = ETV6 (Homo sapiens, UniProt P41212 1-452)
# How it was run: as §1
# ELF1, sequence (P32519 whole entry): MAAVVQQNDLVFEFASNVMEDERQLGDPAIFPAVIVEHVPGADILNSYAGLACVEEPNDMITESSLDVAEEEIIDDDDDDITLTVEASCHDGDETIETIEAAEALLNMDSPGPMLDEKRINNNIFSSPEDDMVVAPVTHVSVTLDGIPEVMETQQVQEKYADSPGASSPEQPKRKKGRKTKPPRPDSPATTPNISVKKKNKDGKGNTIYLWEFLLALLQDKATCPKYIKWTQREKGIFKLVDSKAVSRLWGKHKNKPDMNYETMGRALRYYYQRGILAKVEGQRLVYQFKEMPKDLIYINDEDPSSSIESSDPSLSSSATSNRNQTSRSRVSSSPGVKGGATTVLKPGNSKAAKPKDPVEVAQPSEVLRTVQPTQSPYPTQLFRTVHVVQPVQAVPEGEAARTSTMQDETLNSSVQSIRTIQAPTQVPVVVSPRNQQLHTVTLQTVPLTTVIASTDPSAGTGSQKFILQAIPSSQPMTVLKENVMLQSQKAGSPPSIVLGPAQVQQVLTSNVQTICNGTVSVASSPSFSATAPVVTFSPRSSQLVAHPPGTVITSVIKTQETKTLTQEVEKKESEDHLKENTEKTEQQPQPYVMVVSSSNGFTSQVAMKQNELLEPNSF
# ELF4, sequence (Q99607 whole entry): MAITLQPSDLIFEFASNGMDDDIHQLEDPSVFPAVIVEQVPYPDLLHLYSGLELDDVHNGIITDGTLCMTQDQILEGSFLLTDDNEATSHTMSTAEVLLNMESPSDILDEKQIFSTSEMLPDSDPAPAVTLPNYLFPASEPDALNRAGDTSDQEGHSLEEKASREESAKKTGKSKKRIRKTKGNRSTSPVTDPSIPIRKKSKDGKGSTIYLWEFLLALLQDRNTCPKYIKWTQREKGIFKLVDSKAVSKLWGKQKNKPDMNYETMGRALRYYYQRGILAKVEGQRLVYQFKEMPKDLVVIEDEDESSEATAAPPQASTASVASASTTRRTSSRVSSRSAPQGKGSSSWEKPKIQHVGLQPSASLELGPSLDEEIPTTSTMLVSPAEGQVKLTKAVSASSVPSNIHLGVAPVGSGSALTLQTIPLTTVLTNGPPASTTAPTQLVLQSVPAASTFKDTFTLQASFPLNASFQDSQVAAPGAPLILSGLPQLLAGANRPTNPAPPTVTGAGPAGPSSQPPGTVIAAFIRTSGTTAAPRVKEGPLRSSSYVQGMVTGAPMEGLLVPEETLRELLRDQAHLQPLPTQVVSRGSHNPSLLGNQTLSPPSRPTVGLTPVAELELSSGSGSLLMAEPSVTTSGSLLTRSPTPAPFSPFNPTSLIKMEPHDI
# ETV6, sequence (P41212 whole entry): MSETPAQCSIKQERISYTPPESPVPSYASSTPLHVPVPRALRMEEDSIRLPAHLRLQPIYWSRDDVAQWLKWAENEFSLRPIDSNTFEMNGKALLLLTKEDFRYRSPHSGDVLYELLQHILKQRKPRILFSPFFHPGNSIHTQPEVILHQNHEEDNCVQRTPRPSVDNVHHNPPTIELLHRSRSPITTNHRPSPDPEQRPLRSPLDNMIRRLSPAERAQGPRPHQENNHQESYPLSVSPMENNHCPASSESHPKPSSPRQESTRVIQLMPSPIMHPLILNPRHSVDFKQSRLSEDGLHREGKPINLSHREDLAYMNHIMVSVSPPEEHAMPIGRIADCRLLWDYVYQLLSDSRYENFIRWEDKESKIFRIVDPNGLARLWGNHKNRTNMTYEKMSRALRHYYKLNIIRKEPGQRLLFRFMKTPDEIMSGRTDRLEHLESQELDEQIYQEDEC
# ETV5, sequence (P41161 whole entry): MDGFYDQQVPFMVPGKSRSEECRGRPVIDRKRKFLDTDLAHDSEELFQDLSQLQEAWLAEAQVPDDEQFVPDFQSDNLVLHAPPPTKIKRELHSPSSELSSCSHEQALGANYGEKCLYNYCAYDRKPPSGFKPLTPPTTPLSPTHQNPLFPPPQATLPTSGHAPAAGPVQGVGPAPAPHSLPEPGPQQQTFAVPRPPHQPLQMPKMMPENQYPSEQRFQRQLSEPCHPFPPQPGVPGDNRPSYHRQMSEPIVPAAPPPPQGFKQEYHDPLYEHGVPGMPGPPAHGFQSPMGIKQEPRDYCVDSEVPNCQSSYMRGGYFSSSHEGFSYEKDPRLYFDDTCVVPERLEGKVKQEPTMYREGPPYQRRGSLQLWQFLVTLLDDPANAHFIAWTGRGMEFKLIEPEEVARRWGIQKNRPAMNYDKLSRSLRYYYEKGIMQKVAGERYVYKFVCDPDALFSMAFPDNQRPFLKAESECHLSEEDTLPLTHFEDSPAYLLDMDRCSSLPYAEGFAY
# ETV1, sequence (P50549 whole entry): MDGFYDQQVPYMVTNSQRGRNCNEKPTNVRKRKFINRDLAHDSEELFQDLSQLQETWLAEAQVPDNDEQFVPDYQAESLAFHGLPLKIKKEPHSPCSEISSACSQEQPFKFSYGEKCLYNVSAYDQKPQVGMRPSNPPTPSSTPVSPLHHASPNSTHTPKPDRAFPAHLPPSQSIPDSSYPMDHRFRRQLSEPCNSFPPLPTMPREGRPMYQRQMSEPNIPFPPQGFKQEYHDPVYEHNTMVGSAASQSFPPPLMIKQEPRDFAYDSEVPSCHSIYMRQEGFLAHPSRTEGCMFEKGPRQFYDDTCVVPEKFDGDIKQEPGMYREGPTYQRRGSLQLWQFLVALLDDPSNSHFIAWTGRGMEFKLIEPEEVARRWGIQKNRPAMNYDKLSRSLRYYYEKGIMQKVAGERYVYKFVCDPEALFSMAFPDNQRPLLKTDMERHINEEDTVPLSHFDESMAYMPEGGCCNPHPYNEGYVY
sequence,measurement,setting,value
GCCGCC,binding signal,FLI1,"1.21 fold enrichment (6-mer frequency, TF over GST control)"
same,binding signal,ELK1,"1.1 fold enrichment (6-mer frequency, TF over GST control)"
same,binding signal,GABPA,"1.16 fold enrichment (6-mer frequency, TF over GST control)"
same,binding signal,ERG,"1.02 fold enrichment (6-mer frequency, TF over GST control)"
same,binding signal,ELF1,"1 fold enrichment (6-mer frequency, TF over GST control)"
same,binding signal,EHF,"1.05 fold enrichment (6-mer frequency, TF over GST control)"
same,binding signal,SPI1,"1.13 fold enrichment (6-mer frequency, TF over GST control)"
same,binding signal,ELK3,"1.15 fold enrichment (6-mer frequency, TF over GST control)"
same,binding signal,FEV,"1.05 fold enrichment (6-mer frequency, TF over GST control)"
same,binding signal,ETV5,"1.04 fold enrichment (6-mer frequency, TF over GST control)"
same,binding signal,SPIC,"1.03 fold enrichment (6-mer frequency, TF over GST control)"
same,binding signal,ELF4,"1.08 fold enrichment (6-mer frequency, TF over GST control)"
same,binding signal,ETV1,"1.12 fold enrichment (6-mer frequency, TF over GST control)"
same,binding signal,ERF,"1.03 fold enrichment (6-mer frequency, TF over GST control)"
same,binding signal,ETV3L,"1 fold enrichment (6-mer frequency, TF over GST control)"
same,binding signal,ETS2,"1.01 fold enrichment (6-mer frequency, TF over GST control)"
same,binding signal,ELF5,"1.01 fold enrichment (6-mer frequency, TF over GST control)"
same,binding signal,ETV3,"1.11 fold enrichment (6-mer frequency, TF over GST control)"
same,binding signal,ETV6,"1.02 fold enrichment (6-mer frequency, TF over GST control)"
